# Laboratory results from PubChem BioAssay (NCATS).
# Results filed as inconclusive are left out. Unmarked numbers belong to inactive results. The source made the active and inactive calls. The call rests on the fitted dose curve; in most records, active means well fitted inhibition curve with a large enough effect; inconclusive means small, poorly fitted or top-dose-only effect; inactive means flat fitted curve, though single readings scatter.
# Experiment: P-glycoprotein substrates identified in KB-8-5-11 adenocarcinoma cell line, qHTS therapeutic library screen (AID 1346987); further: nearly all actives have a fitted effect of over 65% in size
# Conditions: KB-8-5-11 (P-gp overexpressing) viability, CellTiter-Glo, 72 h; series mostly up to 44.5 µM; activity change, negative = cytotoxicity: at the top concentration
# Summary of the method: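 In this qHTS, P-gp-rich KB-8-5-11 cells received library compounds across a concentration range. Viability was quantified by luminescence after 72 h at 37 degree C.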
# On the % scale 0 is the no-effect control and ±100 the full control effect.
Compound,"activity change, negative = cytotoxicity",outcome
C/C(=C\C1CCC(C)C2CCC3(C)OC123)C(=O)O (centres undefined),3.55%,
CC(=O)C1CCC(=O)N1Cc1ccccc1 (centres undefined),4.45%,
O=C(O)Cn1nnc(-c2ccc(CN(CCCCOc3ccc(CN4CCCC4)cc3)CCc3ccccc3)cc2)n1,4.22%,
CC(=O)Nc1cccc2c1c(Sc1ccc(Cl)cc1)c(C)n2CC(=O)O,2.16%,
CC(O)CCc1ccc(O[C@@H]2O[C@H](CO)[C@@H](O)[C@H](O)[C@H]2O)cc1 (some centres undefined),2.83%,
O=C(/C=C/c1ccc(O)cc1)OCC1OC(O)C(OC2OC(CO)C(O)C(O)C2O)C(O)C1O (centres undefined),6.71% [at 17.3 µM],
COc1ccc(/C=C/C(=O)N2CCCC2)cc1,-1.93%,
CC12CC34CC(O)C5C(CO)(CO)CC(=O)CC5(C)C3CC1C2C4 (centres undefined),-1.11%,
CC12CC(O)C(O)C=C1c1cc(O)cc(O)c1C(=O)O2 (centres undefined),,inactive
CC1(C)CCC[C@]2(C)C1CC=C(CO)[C@H]2CC/C(=C/CO)CO (some centres undefined),8.45%,
C/C=C(\C)C(=O)OC1C2(O)CC3=C4CC(=O)OC(c5ccoc5)C4(C)CCC3C(C)(C2=O)C(C(OC(C)=O)C(=O)OC)C1(C)C (centres undefined),-6.33% [at 17.3 µM],
Cc1cccc(NC(=O)CN2CCC(c3ccccn3)CC2)c1,-21.6%,
CC(C)=CCC[C@](C)(O[C@@H]1O[C@H](CO[C@@H]2O[C@@H](CO)[C@H](O)[C@H]2O[C@@H]2OC[C@@H](O)[C@H](O)[C@H]2O)[C@@H](O)[C@H](O)[C@H]1O)[C@H]1CC[C@]2(C)[C@@H]1[C@H](O)CC1[C@@]3(C)CC[C@H](O[C@@H]4O[C@H](CO)[C@@H](O)[C@H](O)[C@H]4O[C@@H]4O[C@H](CO)[C@@H](O)[C@H](O)[C@H]4O)C(C)(C)C3CC[C@]12C (some centres undefined),,inactive [at 9.29 µM]
CC1(C)CC[C@]2(C(=O)O)[C@H](O)C[C@]3(C)C(=CCC4[C@@]5(C)CC[C@H](O[C@@H]6OC[C@@H](O)[C@H](O)[C@H]6O)[C@@](C)(C(=O)O)C5CC[C@]43C)[C@@H]2C1 (some centres undefined),,inactive [at 17.3 µM]
C/C(CO)=C1/CCC23COC(C2)C(O)(C(=O)O)CCC13 (centres undefined),7.41%,
NC1Nc2ccccc2C1(N)CC1NC(=O)C(Cc2ccccc2)NC(=O)C(Cc2ccccc2)NC1=O (centres undefined),5.46% [at 17.3 µM],
O=C(OCC1=C[C@@H](O)[C@@H]2C=CO[C@@H](O[C@@H]3O[C@H](CO)[C@@H](O)[C@H](O)[C@H]3O)[C@H]12)c1ccc(O)cc1,7.61% [at 17.3 µM],
CCC1(O)CC2c3cc(OC)c(OC)cc3CCN2CC1CC(C)C (centres undefined),-18.2%,
CC(=O)O[C@@H]1[C@H](O[C@@H]2OC[C@](O)(CO)[C@H]2O)[C@@H](O[C@@H]2O[C@@H](C)[C@H](O)[C@@H](O[C@@H]3O[C@H](CO)[C@@H](O)[C@H](O)[C@H]3O)[C@H]2O)[C@H](OC(=O)[C@]23CCC(C)(C)C[C@H]2C2=CCC4[C@@]5(C)C[C@H](O)[C@H](O[C@@H]6O[C@H](C(=O)O)[C@@H](O)[C@H](O)[C@H]6O)[C@@](C)(C(=O)O)C5CC[C@@]4(C)[C@]2(C)CC3)O[C@@H]1C (some centres undefined),,inactive [at 9.29 µM]
